Among the data in PubChem BioAssay (NCATS) are Potency and outcome values, retold here.

Structures are written as SMILES. “And” between values parts separate entries of the source, which are not always exact repeats. Equal entries are not always repeated. Inconclusive results are not listed. Some compounds were tested as several samples or in several runs, with calls that do not always agree. The source made the active and inactive calls. Calls follow the shape of the dose curve; as a rule, active = well fitted curve in the direction sought with a large enough effect; inconclusive = small, poorly fitted or top-dose-only effect, or another doubt; inactive = no such curve, though single readings can be large; an effect the other way counts as inactive or inconclusive.

A short description of experiment [1]: Quantitative high throughput screen for delayed death inhibitors of the malarial parasite plastid, 96 hour incubation (AID 488745). Also: nearly all actives have a fitted effect of over 70% in size. Also: potency is read from the fitted curve at half-maximal effect. The gist of the method: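 Decreased firefly luciferase luminescence indicates inhibited growth of reporter-integrated P. falciparum after two generations (96 h, 37 C, 5% CO2). Infected erythrocytes at 0.1% parasitemia, 2% hematocrit, in Albumax-supplemented RPMI 1640.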

A short description of experiment [2]: Quantitative high throughput screen for delayed death inhibitors of the malarial parasite plastid, 48 hour incubation (AID 488752). Also: nearly all actives have a fitted effect of over 65% in size. Also: potency is read from the fitted curve at half-maximal effect. Put shortly: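 One-generation (48 h) growth assay: a decrease in luciferase signal from an integrated reporter in P. falciparum-infected red cells (0.1% parasitemia, 2% hematocrit) after compound exposure at 37 C indicates parasite inhibition.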

Experiment [3] has as its target Thioredoxin reductase 1, cytoplasmic (Rattus norvegicus) (UniProt O89049). Briefly: qHTS Assay for Substrates of Mammalian Selenoprotein Thioredoxin Reductase 1 (TrxR1) (AID 488772).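 Also: series mostly up to about 57 µM; a drop in NADPH fluorescence below the no-compound background marks a TrxR1 substrate.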 Put shortly:
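In this dual-purpose format, potential substrates are identified from the first fluorescence read after selenite addition, not from the 8-minute delta. Rat enzyme is preincubated with NADPH and then with compound at ~22 deg C.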
(qHTS replaces the single test concentration by a dilution series.)

For experiment [4], the target named is Flap endonuclease 1 (Homo sapiens) (UniProt P39748). Kind of experiment: qHTS Validation Assay for the Inhibitors of Human Flap endonuclease 1 (FEN1) (AID 488816). Also: potency is read from the fitted curve at half-maximal effect. The gist of the method:
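Steps: add FEN1 (10 nM reagent) or buffer only; pin compounds; hold 15 min at room temperature; start with substrate, 50 nM final; read at 0 and 15 min; correct, normalize and fit a four-parameter Hill curve.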

Experiment [5] has as its target M-phase phosphoprotein 8 (Homo sapiens) (UniProt Q99549). Briefly: qHTS Validation Assay for Inhibitors for MPP8 Chromodomain Interactions with Methylated Histone Tails (AID 488949). Also: nearly all actives have a fitted effect of over 55% in size. Also: potency is read from the fitted curve at half-maximal effect. The gist of the method:
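AlphaScreen proximity signal from streptavidin donor and Ni-chelate acceptor beads (10 ug/mL each) reported binding of MPP8 to trimethyl-K9 H3(1-18) peptide, both at 50 nM. The complex formed 30 min before a 30 min compound exposure at room temperature, in PBS pH 7.4.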

For experiment [6], the target named is Chromobox protein homolog 1 (Homo sapiens) (UniProt P83916). Kind of experiment: qHTS Validation Assay for Inhibitors of HP1-beta Chromodomain Interactions with Methylated Histone Tails (AID 488953). Also: nearly all actives have a fitted effect of over 50% in size. Also: potency is read from the fitted curve at half-maximal effect. Put shortly:
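AlphaScreen proximity signal from streptavidin donor and nickel chelate acceptor beads (final 10 ug/mL) after 30 min dark incubation. Compounds had 30 min at room temperature with preformed complex of 50 nM HP1-beta and 50 nM b-H3(1-18)K9me3 in PBS pH 7.4 with 0.01% Tween-20.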

Experiment [7] deals with Methanococcus maripaludis chaperonin (MmCpn) (UniProt Q6LX38). Briefly: High-Throughput Screening for Modulators of Cytosolic Chaperonin Activity: MmCpn Primary Screen (AID 488978).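 Also: 50 nM MmCpn enzyme hydrolysing 30 µM ATP at 37 °C.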 The gist of the method: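 ATPase activity of 50 nM MmCpn was assayed with 30 uM ATP, 10 minutes at 37C, after a 5 min compound preincubation at room temperature. ADP production was read as HTRF emission at 590 and 665 nm.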

Experiment [8] has as its target Transient receptor potential cation channel subfamily V member 1 (Homo sapiens) (UniProt Q8NER1). Kind of experiment: HTS Assay for Compounds that Act as Enhancers of the Vanilloid Receptor 1 (AID 488979). The gist of the method: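 TRPV1-expressing cells loaded with Fluo-8 calcium dye; compounds added and calcium influx read kinetically for 3 min (agonist phase), then capsaicin at EC20 added and read 2 min more for enhancement. Fluorescence ex 480/em 520 nm.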

For experiment [9], the target named is Thioredoxin reductase 1, cytoplasmic (Rattus norvegicus) (UniProt O89049). Briefly: qHTS Assay for Inhibitors of Mammalian Selenoprotein Thioredoxin Reductase 1 (TrxR1) (AID 488773).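 Also: drop in NADPH fluorescence over an 8 min run after selenite addition; series mostly up to about 57 µM; nearly all actives have a fitted effect of over 40% in size.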 As to conditions: Potency: inhibition. Put shortly: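 Inhibition is scored from the loss of NADPH fluorescence between first and last reads of an 8-min kinetic run. Selenite (400 uM) was the substrate, added after 15 min compound preincubation at room temperature.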

Experiment [10] has as its target Thyrotropin receptor (Homo sapiens) (UniProt P16473). Briefly: qHTS Assay for Antagonists of the Thyroid Stimulating Hormone Receptor (AID 488980). Also: series mostly up to about 58 µM. The gist of the method: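 Inhibition of cAMP raised by EC80 TSH (4 nM final) was read by HTRF, with lysate cAMP competing against cAMP-d2 for cryptate antibody after 30 min at room temperature. The cells were transfected HEK293 held in phosphodiesterase inhibitor RO 20-1724 at 70 uM.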

Chromobox protein homolog 1 (Homo sapiens), sequence (P83916 whole entry, looked up): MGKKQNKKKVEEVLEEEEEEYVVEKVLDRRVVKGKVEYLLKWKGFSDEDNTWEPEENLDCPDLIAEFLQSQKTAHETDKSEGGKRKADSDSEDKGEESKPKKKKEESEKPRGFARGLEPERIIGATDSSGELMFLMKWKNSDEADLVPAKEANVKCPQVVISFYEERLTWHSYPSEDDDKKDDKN
Methanococcus maripaludis chaperonin (MmCpn), sequence (Q6LX38 1-543): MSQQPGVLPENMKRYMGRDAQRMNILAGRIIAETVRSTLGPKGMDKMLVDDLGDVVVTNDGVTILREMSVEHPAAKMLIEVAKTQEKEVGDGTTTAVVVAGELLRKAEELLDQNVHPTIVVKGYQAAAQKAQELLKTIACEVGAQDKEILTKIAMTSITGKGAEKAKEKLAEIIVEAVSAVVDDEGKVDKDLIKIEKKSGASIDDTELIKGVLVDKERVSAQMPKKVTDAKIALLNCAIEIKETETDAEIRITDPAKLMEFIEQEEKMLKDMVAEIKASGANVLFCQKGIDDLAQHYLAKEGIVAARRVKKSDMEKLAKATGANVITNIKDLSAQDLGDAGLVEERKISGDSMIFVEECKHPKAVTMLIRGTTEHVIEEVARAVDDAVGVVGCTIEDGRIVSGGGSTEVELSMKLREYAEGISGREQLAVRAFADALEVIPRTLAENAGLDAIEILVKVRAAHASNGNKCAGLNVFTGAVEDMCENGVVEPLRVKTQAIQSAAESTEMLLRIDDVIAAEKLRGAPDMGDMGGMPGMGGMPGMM
Thyrotropin receptor (Homo sapiens), sequence (P16473 whole entry, looked up): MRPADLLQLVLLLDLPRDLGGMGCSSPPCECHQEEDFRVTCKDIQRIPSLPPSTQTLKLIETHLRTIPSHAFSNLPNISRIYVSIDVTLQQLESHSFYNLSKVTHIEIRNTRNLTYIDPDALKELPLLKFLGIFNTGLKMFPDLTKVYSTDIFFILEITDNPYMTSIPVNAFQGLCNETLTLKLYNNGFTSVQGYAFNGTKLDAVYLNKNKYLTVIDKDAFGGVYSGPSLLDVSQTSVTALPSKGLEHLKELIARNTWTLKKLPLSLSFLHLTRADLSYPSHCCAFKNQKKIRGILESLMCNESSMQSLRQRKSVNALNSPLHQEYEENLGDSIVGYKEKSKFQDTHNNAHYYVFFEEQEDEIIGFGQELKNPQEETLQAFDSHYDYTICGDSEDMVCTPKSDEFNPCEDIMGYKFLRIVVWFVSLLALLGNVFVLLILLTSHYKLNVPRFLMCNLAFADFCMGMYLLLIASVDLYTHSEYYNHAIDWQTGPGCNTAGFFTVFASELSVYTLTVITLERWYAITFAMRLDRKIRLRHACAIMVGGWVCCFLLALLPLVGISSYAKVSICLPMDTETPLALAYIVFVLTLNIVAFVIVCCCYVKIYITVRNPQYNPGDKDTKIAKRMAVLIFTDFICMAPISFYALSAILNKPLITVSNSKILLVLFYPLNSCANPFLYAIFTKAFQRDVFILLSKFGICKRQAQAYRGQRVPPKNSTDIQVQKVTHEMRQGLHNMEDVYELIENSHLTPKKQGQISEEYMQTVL
Transient receptor potential cation channel subfamily V member 1 (Homo sapiens), sequence (Q8NER1 whole entry, looked up): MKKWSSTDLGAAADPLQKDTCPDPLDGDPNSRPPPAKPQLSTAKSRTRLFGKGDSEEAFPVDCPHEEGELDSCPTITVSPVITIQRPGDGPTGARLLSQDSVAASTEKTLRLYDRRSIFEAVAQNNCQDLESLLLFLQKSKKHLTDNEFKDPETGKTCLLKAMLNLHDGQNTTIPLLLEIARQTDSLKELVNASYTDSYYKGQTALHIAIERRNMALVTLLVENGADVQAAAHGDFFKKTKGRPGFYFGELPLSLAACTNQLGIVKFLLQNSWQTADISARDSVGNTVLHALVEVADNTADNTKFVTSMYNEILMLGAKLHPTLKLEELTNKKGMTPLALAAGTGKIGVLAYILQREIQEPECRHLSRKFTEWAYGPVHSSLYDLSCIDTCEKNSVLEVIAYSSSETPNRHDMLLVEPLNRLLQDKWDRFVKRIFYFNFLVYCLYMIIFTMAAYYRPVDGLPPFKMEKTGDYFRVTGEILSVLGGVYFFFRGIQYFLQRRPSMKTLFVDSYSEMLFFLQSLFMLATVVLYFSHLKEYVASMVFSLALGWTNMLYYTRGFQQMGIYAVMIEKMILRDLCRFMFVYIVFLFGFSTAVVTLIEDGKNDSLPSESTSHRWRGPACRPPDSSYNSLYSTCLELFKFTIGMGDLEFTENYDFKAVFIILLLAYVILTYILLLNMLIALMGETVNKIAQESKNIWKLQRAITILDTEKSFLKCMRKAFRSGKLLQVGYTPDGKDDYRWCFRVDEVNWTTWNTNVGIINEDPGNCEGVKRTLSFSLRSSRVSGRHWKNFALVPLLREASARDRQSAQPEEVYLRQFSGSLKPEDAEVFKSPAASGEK
Thioredoxin reductase 1, cytoplasmic (Rattus norvegicus), sequence (O89049 whole entry, looked up): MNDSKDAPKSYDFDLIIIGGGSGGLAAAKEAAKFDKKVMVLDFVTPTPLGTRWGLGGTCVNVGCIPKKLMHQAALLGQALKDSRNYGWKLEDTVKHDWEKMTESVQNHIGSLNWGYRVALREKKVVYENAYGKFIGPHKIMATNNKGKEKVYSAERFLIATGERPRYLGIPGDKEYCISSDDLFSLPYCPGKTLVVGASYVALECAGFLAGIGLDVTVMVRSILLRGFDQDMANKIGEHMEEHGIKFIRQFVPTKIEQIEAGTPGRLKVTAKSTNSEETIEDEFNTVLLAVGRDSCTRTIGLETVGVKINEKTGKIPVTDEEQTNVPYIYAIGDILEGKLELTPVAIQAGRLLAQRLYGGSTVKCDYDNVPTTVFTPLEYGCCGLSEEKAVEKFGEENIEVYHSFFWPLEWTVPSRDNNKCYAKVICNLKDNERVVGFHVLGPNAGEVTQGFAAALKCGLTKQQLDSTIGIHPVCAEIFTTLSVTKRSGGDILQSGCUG
Flap endonuclease 1 (Homo sapiens), sequence (P39748 whole entry, looked up): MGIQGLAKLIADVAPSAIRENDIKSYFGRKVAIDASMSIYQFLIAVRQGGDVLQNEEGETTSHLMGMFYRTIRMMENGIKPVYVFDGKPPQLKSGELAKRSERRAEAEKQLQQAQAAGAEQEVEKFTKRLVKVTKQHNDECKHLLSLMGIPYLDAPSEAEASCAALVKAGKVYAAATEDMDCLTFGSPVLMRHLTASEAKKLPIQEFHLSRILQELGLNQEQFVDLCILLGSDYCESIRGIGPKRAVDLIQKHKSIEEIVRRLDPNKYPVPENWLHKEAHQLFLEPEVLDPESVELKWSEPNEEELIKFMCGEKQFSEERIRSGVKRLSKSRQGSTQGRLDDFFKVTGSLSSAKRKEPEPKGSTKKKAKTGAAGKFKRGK
M-phase phosphoprotein 8 (Homo sapiens), sequence (Q99549 whole entry, looked up): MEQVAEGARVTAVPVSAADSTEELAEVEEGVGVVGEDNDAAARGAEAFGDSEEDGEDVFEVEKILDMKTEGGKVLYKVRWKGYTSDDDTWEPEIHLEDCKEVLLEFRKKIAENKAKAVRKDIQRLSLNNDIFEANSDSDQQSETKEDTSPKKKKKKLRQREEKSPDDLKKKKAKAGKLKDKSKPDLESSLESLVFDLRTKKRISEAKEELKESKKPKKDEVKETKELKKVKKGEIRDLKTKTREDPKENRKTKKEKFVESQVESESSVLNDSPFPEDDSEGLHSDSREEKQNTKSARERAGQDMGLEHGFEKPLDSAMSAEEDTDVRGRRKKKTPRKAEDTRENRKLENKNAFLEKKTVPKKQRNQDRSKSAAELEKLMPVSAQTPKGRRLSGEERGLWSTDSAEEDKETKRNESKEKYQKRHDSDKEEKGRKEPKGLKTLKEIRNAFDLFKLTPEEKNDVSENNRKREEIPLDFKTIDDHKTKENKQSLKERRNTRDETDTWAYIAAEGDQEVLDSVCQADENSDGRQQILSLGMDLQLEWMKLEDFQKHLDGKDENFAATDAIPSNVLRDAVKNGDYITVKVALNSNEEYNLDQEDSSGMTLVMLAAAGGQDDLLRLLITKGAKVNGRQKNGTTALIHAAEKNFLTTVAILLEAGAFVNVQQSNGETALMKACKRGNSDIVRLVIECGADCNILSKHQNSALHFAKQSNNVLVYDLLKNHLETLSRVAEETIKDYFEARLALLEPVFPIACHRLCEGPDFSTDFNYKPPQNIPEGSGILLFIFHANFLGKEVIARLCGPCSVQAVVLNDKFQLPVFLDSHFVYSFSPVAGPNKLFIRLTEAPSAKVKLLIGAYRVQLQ

`NC(Cc1ccc(N(CCCl)CCCl)cc1)C(=O)O` (centres undefined): the Potency in experiment [1] is 14.7 µM (active); in experiment [2], 8.28 µM (active); in experiment [6], 0.0067 µM (active). Moreover, the compound was called inactive in experiment [3], in experiment [7] and in experiment [8]. The Potency result in [4] and in [5] was “inactive” in each case.

On to `C#CCN[C@H](C)Cc1ccccc1`, for which the Potency result in experiment [1], in [2], in experiment [9], in experiment [5] and in experiment [6] was “inactive” throughout. For the same compound, the outcome in experiment [3], in experiment [7] and in [8] was inactive.

Consider `NCCc1ccc(S(=O)(=O)F)cc1`, for which the Potency result in [1], in [2], in experiment [4], in [5] and in experiment [6] was “inactive” each time. For the same compound, the outcome in experiment [3], in experiment [7], in [8] and in experiment [10] was inactive.

For `CCCN1CC[C@@H]2c3cc(O)ccc3CC[C@@H]21`, the Potency result in [1], in experiment [2], in experiment [4] and in experiment [5] was “inactive” each time. The outcome in experiment [3], in [7] and in [8] was inactive.

For `O=C1CC[C@@]2(O)C3Cc4ccc(O)c5c4C2(CCN3CC2CC2)[C@H]1O5` (some centres undefined), the Potency result in [1], in [2], in [5] and in experiment [6] was “inactive” throughout. Besides, the compound was classed as inactive in experiment [3], in experiment [7], in [8] and in [10].

For the compound `CCN(CCCl)Cc1ccccc1Br`, the Potency entry in experiment [1], in [2], in [5] and in experiment [6] was “inactive” in each case. For the same compound, the outcome in [3], in [7], in experiment [8] and in [10] was inactive.

Consider `NCCCP(=O)(O)O`, for which the Potency entry in experiment [1], in experiment [2], in experiment [4] and in [5] was “inactive” throughout. Besides, the outcome in experiment [3], in experiment [7], in [8] and in experiment [10] was inactive.

Take `CC(=O)NBr`: the Potency result in experiment [1], in [2], in experiment [4], in [5] and in experiment [6] was “inactive” in each case. Moreover, the compound was classed as inactive in experiment [3], in experiment [7] and in [8].

Consider `COc1ccc(OC)c(C(O)C(C)N)c1` (centres undefined), for which the Potency entry in experiment [1], in experiment [2], in experiment [4], in experiment [5] and in experiment [6] was “inactive” throughout. The compound was classed as inactive in [3], in [7], in experiment [8] and in [10].

As for `O=C1C=CC(=O)C=C1`, the Potency entry in experiment [1], in experiment [2], in experiment [9], in experiment [5] and in [6] was “inactive” throughout. In addition, the compound was classed as inactive in [3], in experiment [7], in experiment [8] and in experiment [10].

`Cc1c2ccncc2c(C)c2c1[nH]c1ccccc12`: the Potency was 1.17 µM (active) in experiment [1], 1.85 µM (active) in experiment [2], 10.6 µM (active) in experiment [4] and 50.1 µM (active) in experiment [6]. In addition, the call in [3], in [7], in experiment [8] and in [10] was inactive. In addition, the Potency result in experiment [5] was “inactive”.

With `CCCN(CCC)C1Cc2cc(OC)c(OC)cc2C1`, the Potency entry in experiment [1], in [2], in experiment [4] and in experiment [6] was “inactive” each time. Besides, the call in experiment [3], in [7], in experiment [8] and in [10] was inactive.

As to `O=[N+]([O-])c1ccc2nc(N3CCNCC3)ccc2c1`, the Potency result in experiment [1], in [2], in experiment [9] and in [5] was “inactive” each time. Further, the compound was called inactive in [3], in [7], in [8] and in experiment [10].

`NC(Cc1cc(O)c(O)cc1O)C(=O)O` (centres undefined): the Potency entry in [1] and in experiment [2] was “inactive” in each case. For the same compound, the compound was called inactive in experiment [3], in experiment [7], in experiment [8] and in [10]. Further, the Potency is 0.67 µM (active) in experiment [4]; 501 nM (active) and 474 nM (active) in [5]; 0.316 µM (active) in experiment [6].

In the case of `CCCN(CCC)C1CCc2cccc(O)c2C1` (centres undefined), the Potency entry in experiment [1], in experiment [2], in experiment [4], in experiment [5] and in experiment [6] was “inactive” in each case. For the same compound, the compound was called inactive in experiment [3], in [7], in experiment [8] and in experiment [10].

For the compound `O=S1(=O)N(CCN2CC=C(c3c[nH]c4cc(F)ccc34)CC2)c2cccc3c2N1CCC3`, the results for the Potency in [1], in [2] and in experiment [6] were 0.465 µM (active), 1.47 µM (active) and 39.8 µM (active), respectively. Also, the outcome in experiment [3], in [7], in [8] and in [10] was inactive. The Potency entry in [9] is “inactive”.

Turning to `CCn1cnc2c(Nc3cccc(Cl)c3)nc(N[C@@H]3CCCC[C@@H]3N)nc21`, the Potency in experiment [1] is 0.208 µM (active); in experiment [2], 5.86 µM (active); in [5] it was 39.8 µM (active) and inactive; in experiment [6], 39.8 µM (active). For the same compound, the outcome in experiment [3] and in [7] was inactive.

In the case of `Cc1sc2ccccc2c1CC1=NCCN1`, the Potency entry in experiment [1], in [2], in [9] and in [5] was “inactive” each time. Also, the compound was classed as inactive in experiment [3], in [7], in experiment [8] and in experiment [10].

Turning to `c1ccc2c(c1)[I+]c1ccccc1-2`, the Potency in [1] is 0.131 µM (active); in experiment [2], 0.147 µM (active). Besides, the result in [3], in experiment [7] and in [8] was inactive. Further, the Potency result in [5] and in [6] was “inactive” throughout.

As to `CP(=O)(O)C1=CCNCC1`, the Potency result in experiment [1], in experiment [2], in experiment [4], in experiment [5] and in [6] was “inactive” throughout. Also, the compound was classed as inactive in experiment [3], in experiment [7], in experiment [8] and in experiment [10].

`N#CC(C#N)=Cc1cc(O)c(O)c(O)c1`: the Potency entry in experiment [2] was “inactive”. In addition, the Potency in experiment [5] is 39.8 µM (active). For the same compound, the result in [8] and in experiment [10] was inactive.

With `CC(N)Cc1c[nH]c2ccc(O)cc12` (centres undefined), the Potency result in experiment [2], in experiment [9] and in experiment [4] was “inactive” in each case. Moreover, the compound was classed as inactive in [3], in experiment [7], in experiment [8] and in experiment [10].

On to `C[N+]1(C)CCOC(O)(c2ccc(-c3ccc(C4(O)C[N+](C)(C)CCO4)cc3)cc2)C1` (centres undefined), for which the Potency entry in experiment [1], in experiment [9], in [4], in [5] and in experiment [6] was “inactive” in each case. The result in experiment [3], in experiment [7], in [8] and in [10] was inactive.

Consider `COC(=O)N1CCN(C(=O)Cc2ccc(Cl)c(Cl)c2)C(CN2CCCC2)C1` (centres undefined), for which the Potency result in experiment [1] and in experiment [4] was “inactive” throughout. In addition, the compound was classed as inactive in [3], in [7], in experiment [8] and in experiment [10].

For the compound `CC(Cc1ccc(OCC(=O)O)cc1)NCC(O)c1cccc(Cl)c1` (centres undefined), the Potency result in experiment [1], in experiment [2], in [9], in experiment [4] and in experiment [6] was “inactive” each time. Further, the call in [7] and in [8] was inactive.

Regarding `Nc1ccc(CCN2CCN(c3cccc(C(F)(F)F)c3)CC2)cc1`, the Potency entry in [2], in [9] and in [4] was “inactive” in each case. Also, the outcome in experiment [3], in experiment [7] and in [8] was inactive.

For `CO[C@H]1CC=C2CCN3CCC4=C(CC(=O)OC4)[C@]23C1`, the Potency result in experiment [1], in [9], in [5] and in [6] was “inactive” in each case. For the same compound, the compound was called inactive in [3], in experiment [7] and in experiment [8].
